Sampled rows, rich in hits. Any-hit rate of the full collection: about 19%.
TDP1 cell CPT – DT40-hTDP1 cell growth loss with CPT | chicken DT40 Tdp1-/-;hTDP1 cells + 20 nM CPT, ATP luminescence, 48 h | Potency, µM (doses to about 46.2 µM), inactives show at the highest dose activity change, negative = growth inhibition, usual class: inhibitors | 12% of 420,000 active | AID 686979; note: potency is the fitted concentration of half-maximal effect; nearly all actives have a fitted effect of over 55% in size
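Chicken DT40 Tdp1-/- cells stably complemented with human TDP1 were seeded at 400 cells/well in medium containing 20 nM camptothecin, exposed to pin-transferred compounds, and grown at 37 °C for at least 48 hr. Viability was read as ATP luminescence.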
HT1080 IDH1KD tx – HT-1080 IDH1 knockdown cell toxicity (counter line); HT-1080 IDH1 knockdown viability, ATP luminescence, 48 h; Potency, µM (top dose mostly 46.1 µM), for the others: top-dose activity, negative = toxicity, actives largely listed as cytotoxic; 2% of 360,000 active;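 note: potency is the fitted concentration of half-maximal effect; 0% = DMSO wells and -100% = cell-free medium wells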
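CellTiter-Glo luminescence after 48 h compound exposure at 37 degrees C of IDH1-knockdown HT-1080 cells in 5% FBS RPMI. %Activity scaled between DMSO wells and cell-free media wells, with curves fitted and assigned curve classes.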
TDP1 cell noCPT – qHTS for Inhibitors of human tyrosyl-DNA phosphodiesterase 1 (TDP1): qHTS in cells in absence of CPT | 15% of 420,000 active | DT40 Tdp1-/- hTDP1 cells, no CPT, ATP luminescence, 48 h | Potency, µM (highest dose often 46.2 µM), for inactives: top-dose activity change, negative = growth inhibition, usual class: inhibitors; note: potency is the fitted concentration of half-maximal effect; nearly all actives have a fitted effect of over 55% in size
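Compound effects on proliferation are scored in DT40 Tdp1-/-;hTDP1 cells in the absence of CPT. ATP levels (CellTiter-Glo luminescence) are recorded after a ≥48 hr, 37 °C incubation.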
HT1080-NT tox – kills 2HG-producing HT-1080-NT fibrosarcoma cells; HT-1080-NT fibrosarcoma viability, CellTiter-Glo ATP luminescence, 48 h; Potency, µM (top dose mostly 46.1 µM), inactives show top-dose activity, negative = less viability, usual class: cytotoxic; 1.6% of 360,000 active;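 note: NT is the 2HG producing partner of a matched IDH1 knockdown line; potency is the fitted concentration of half-maximal effect; 0% = DMSO-treated cells and -100% = media-only wells without cells; nearly all actives have a fitted effect of over 55% in size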
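HT-1080-NT; 750 cells/well; 5% FBS RPMI; 48 h compound, 37 degrees C; CellTiter-Glo luminescence; curve fitting and curve-class assignment.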
IL-1B inflam inh – blocks inflammasome-driven IL-1 beta release; THP-1 LPS/ATP IL-1B secretion, AlphaLISA, 16 h; hits give low values; activity change, % at 57.5 µM; 4.7% of 360,000 active; AID 743279; in the data active = activity change below about -50%; inconclusive = mostly about -30% to -49%
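Secreted IL-1B measured by AlphaLISA bead assay after 16 h compound exposure of THP-1 cells; compounds (final up to 57.5 uM) added 1 h before LPS (250 ng/mL) and ATP (1.25 mM) stimulation; lower signal means less secretion.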
Starred values were filed as active, the others as inactive; ! = not confirmed by another sample. Unless noted, calls come from the whole dose curve; as a rule, active = well fitted curve in the direction sought with a large enough effect; inconclusive = small, poorly fitted or top-dose-only effect, or another doubt; inactive = no such curve, though single readings can be large; an effect the other way counts as inactive or inconclusive. Unless noted, % is set by controls: 0 for no effect and ±100 for the full control effect.

`O=C1NC(=O)N(Cc2ccc(F)cc2)C(=O)/C1=C\c1ccc(N2CCCC2)cc1` gave TDP1 cell CPT 11.4%, HT1080 IDH1KD tx -5.8%, TDP1 cell noCPT -14.2%, HT1080-NT tox -1.3% and IL-1B inflam inh -8.5.
`C=CCc1ccc(OC)cc1` gave TDP1 cell CPT 3.66µM*!, HT1080 IDH1KD tx -2.9%, TDP1 cell noCPT inconclusive, HT1080-NT tox 6.2% and IL-1B inflam inh 23.4.
For C[C@H]1COc2cc(N3CCN(C)CC3)ccc2S(=O)(=O)N1 the results were TDP1 cell CPT 0.7%, HT1080 IDH1KD tx 2.6%, TDP1 cell noCPT -13.0%, HT1080-NT tox 14.8% and IL-1B inflam inh -15.2.
For Cn1cc(C(O)CN2CCCCC2)c2ccccc21 (centres undefined) the results were TDP1 cell CPT 3.1%, HT1080 IDH1KD tx -0.5%, TDP1 cell noCPT -13.0%, HT1080-NT tox -0.4% and IL-1B inflam inh -15.8.
`CC(=O)NCCc1c[nH]c2ccccc12` gave TDP1 cell CPT -0.5%, HT1080 IDH1KD tx 7.5%, TDP1 cell noCPT inconclusive, HT1080-NT tox -0.3% and IL-1B inflam inh 5.3.
COC(=O)C1=C(c2cccc(Cl)c2)C[C@@H]2CC[C@H]1N2C(=O)N1CCCC1 was read as TDP1 cell CPT 8.2µM*, HT1080 IDH1KD tx 1.2%, TDP1 cell noCPT 7.31µM*, HT1080-NT tox 0.0% and IL-1B inflam inh 4.8.
`COc1ccc(NC(=O)Nc2ccc3c(c2)C(=O)N([C@H](C)CO)C[C@H](C)[C@@H](CN(C)Cc2ccc(Cl)c(Cl)c2)OCCCC[C@@H](C)O3)cc1` gave TDP1 cell CPT -16.9%, HT1080 IDH1KD tx -28.4%, TDP1 cell noCPT 16.4µM*, HT1080-NT tox -15.6% and IL-1B inflam inh inconclusive.
For O=C(COc1ccc(Cl)cc1)N1CCN(C2CCCC2)CC1 the results were TDP1 cell CPT 16.6%, HT1080 IDH1KD tx 13.4%, TDP1 cell noCPT -5.3%, HT1080-NT tox 15.5% and IL-1B inflam inh 6.6.
For Cc1ccc(N)c(C(=O)c2ccccc2)c1 the results were TDP1 cell CPT -1.2%, HT1080 IDH1KD tx -0.1%, TDP1 cell noCPT -12.9%, HT1080-NT tox -0.2% and IL-1B inflam inh 21.4.
C[C@@H]1CN([C@@H](C)CO)C(=O)c2cccc(NC(=O)c3ccncc3)c2O[C@@H]1CN(C)Cc1ccc(-c2ccccc2)cc1 was read as TDP1 cell CPT inconclusive, HT1080 IDH1KD tx -3.1%, TDP1 cell noCPT inconclusive, HT1080-NT tox -1.2% and IL-1B inflam inh inconclusive.
`COc1cccc(-n2c(/C=C/c3ccccn3)nc3ccccc3c2=O)c1` gave TDP1 cell CPT inconclusive, HT1080 IDH1KD tx 3.2%, TDP1 cell noCPT inconclusive, HT1080-NT tox 4.5% and IL-1B inflam inh -84.0*.
For O=c1[nH]c(=O)n(Cl)c(=O)n1Cl the results were TDP1 cell CPT 14.9% and TDP1 cell noCPT 7.8%.
Screening Cc1ccc(N2CCN(C(=O)c3cn(CC4CCCCC4)nn3)C(C)C2)cc1 (centres undefined) returned TDP1 cell CPT 18.4µM*, HT1080 IDH1KD tx inconclusive, TDP1 cell noCPT inconclusive, HT1080-NT tox inconclusive and IL-1B inflam inh -5.4.
For CCN(CC)C(=O)c1ccc(NC(=O)CCn2nc(-c3ccc(C)cc3)c3ccccc3c2=O)cc1 the results were TDP1 cell CPT 18.4µM* and TDP1 cell noCPT 14.6µM*.
O=C1NC(=O)C2(CCN(c3ccccc3)CC2)C(=O)N1 was read as TDP1 cell CPT 8.4%, HT1080 IDH1KD tx -1.5%, TDP1 cell noCPT 0.8%, HT1080-NT tox 7.1% and IL-1B inflam inh 6.7.
Screening CNCC/C=C/c1cccnc1 returned TDP1 cell CPT -13.0% and TDP1 cell noCPT -4.9%.
Screening C[C@H]1O[C@H](O[C@H]2[C@H](O)[C@@H](O)[C@@H](O)[C@H](O)[C@@H]2O)[C@@H](N)C[C@@H]1NC(=N)C(=O)O returned TDP1 cell CPT -8.3% and TDP1 cell noCPT -16.9%.
`CCN(CC)C(=O)c1ccc(NC(=O)COc2ccc(-c3nn(C)c(=O)c4ccccc34)cc2)cc1` gave TDP1 cell CPT 16.4µM*, HT1080 IDH1KD tx -13.9%, TDP1 cell noCPT inconclusive, HT1080-NT tox -17.0% and IL-1B inflam inh 5.0.
`COc1ccc(CN2C(=O)NC(=O)/C(=C\c3ccco3)C2=O)cc1` gave TDP1 cell CPT inconclusive, HT1080 IDH1KD tx -8.4%, TDP1 cell noCPT inconclusive, HT1080-NT tox -10.6% and IL-1B inflam inh -9.3.
Screening O=C1NC(=O)N(Cc2ccc(F)cc2)C(=O)/C1=C\c1ccc([N+](=O)[O-])s1 returned TDP1 cell CPT 13µM*, HT1080 IDH1KD tx -0.9%, TDP1 cell noCPT 8.2µM*, HT1080-NT tox -20.9% and IL-1B inflam inh -6.8.
For COc1cc(CNCCc2ccc3c(c2)OCO3)cc(OC)c1OC the results were TDP1 cell CPT inconclusive, HT1080 IDH1KD tx -8.6%, TDP1 cell noCPT inconclusive, HT1080-NT tox -1.0% and IL-1B inflam inh -24.4.
For O=P(OC1CCCCC1)(OC1CCCCC1)C(O)c1ccc(Cl)cc1Cl (centres undefined) the results were TDP1 cell CPT 16.4µM*, HT1080 IDH1KD tx 14.8%, TDP1 cell noCPT 20.6µM*, HT1080-NT tox 0.3% and IL-1B inflam inh inconclusive.
CS(=O)(=O)c1ccc(C2=C(CNC(=O)c3nccs3)[C@H]3CC[C@@H](C2)N3CCOc2ccccc2)cc1 was read as TDP1 cell CPT -15.9%, HT1080 IDH1KD tx -2.0%, TDP1 cell noCPT inconclusive, HT1080-NT tox 1.6% and IL-1B inflam inh 6.5.
Cc1cc(OCc2nn[nH]n2)c2c3c(c(=O)oc2c1)CCC3 was read as TDP1 cell CPT 4.2%, HT1080 IDH1KD tx 2.1%, TDP1 cell noCPT -3.9%, HT1080-NT tox 3.2% and IL-1B inflam inh 10.9.
`CC1C(=O)OC2O[C@]3(C)CC[C@H]4C(C)CCC1[C@]24OO3` (some centres undefined) gave TDP1 cell CPT 7.31µM* and TDP1 cell noCPT 1.16µM*.
Screening O=C(C[n+]1ccn(CCCNP2(=O)C=C(c3ccccc3)OC(c3ccccc3)=C2)c1)c1ccccc1 returned TDP1 cell CPT inconclusive, HT1080 IDH1KD tx -2.1%, TDP1 cell noCPT inconclusive, HT1080-NT tox -4.3% and IL-1B inflam inh -54.6*.
For COC(=O)C1=CO[C@@H](C)[C@@H]2CN(CCc3c[nH]c4ccccc34)CC[C@H]12 the results were TDP1 cell CPT inconclusive, HT1080 IDH1KD tx -2.2%, TDP1 cell noCPT inconclusive, HT1080-NT tox -3.6% and IL-1B inflam inh -10.1.
Cc1ccc(C)c(NC(=O)CCNC(=O)N2C[C@H]3C[C@@H](C2)c2cccc(=O)n2C3)c1 was read as TDP1 cell CPT 8.8%, HT1080 IDH1KD tx 4.7%, TDP1 cell noCPT -1.0%, HT1080-NT tox 1.3% and IL-1B inflam inh 11.5.
For Cc1ccc2c(c1)C(c1ccccc1)NCC(=O)N2 (centres undefined) the results were TDP1 cell CPT -5.1%, HT1080 IDH1KD tx -12.1%, TDP1 cell noCPT inconclusive, HT1080-NT tox -6.7% and IL-1B inflam inh 46.7.

Screens from PubChem.
